Measured values as given in PubChem BioAssay (NCI).
The panel holds about 83,000 compounds, 20% with a hit somewhere; the sample as a whole holds those more often.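 Plates (96-well) were seeded with cells, treated with compound at one concentration, and incubated for 48 hours before percent growth was determined.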 Values without a mark were called inactive. Activity calls are given as the source filed them. Rule for the calls: active = growth percent below 10; inactive = the rest.

Legend:
Assay in all cases: NCI-60 one-dose screen, 48 h (100 = growth as untreated, 0 = no growth, -100 = all killed)
[1] = system: RPMI-8226 leukemia; settings: 10 µM unless noted
[2] = system: OVCAR-8 ovarian; settings: 10 µM unless noted
[3] = system: OVCAR-5 ovarian; settings: 10 µM unless noted
[4] = system: OVCAR-4 ovarian; settings: 10 µM unless noted
[5] = system: IGROV1 ovarian; settings: 10 µM unless noted
[6] = system: OVCAR-3 ovarian; settings: 10 µM unless noted
[7] = system: HS 578T breast; settings: 10 µM unless noted
[8] = system: NCI/ADR-RES ovarian; settings: 10 µM unless noted
[9] = system: T-47D breast; settings: 10 µM unless noted
[10] = system: BT-549 breast; settings: 10 µM unless noted
[11] = system: MDA-MB-435 melanoma; settings: 10 µM unless noted
[12] = system: SW-620 colon; settings: 10 µM unless noted
[13] = system: MCF7 breast; settings: 10 µM
[14] = system: HCT-116 colon; settings: 10 µM unless noted
[15] = system: HCC-2998 colon; settings: 10 µM unless noted
[16] = system: KM12 colon; settings: 10 µM unless noted
[17] = system: SK-OV-3 ovarian; settings: 10 µM unless noted

SMILES | growth [1] | growth [2] | growth [3] | growth [4] | growth [5] | growth [6] | growth [7] [%] | growth [8] | growth [9] | growth [10] [%] | growth [11] | growth [12] | growth [13] | growth [14] | growth [15] | growth [16] | growth [17] [%]
Fc1ccc(Oc2ccc(Nc3ncnc4onc(-c5ccccc5)c34)cc2)cc1 | 113% | 95.5% | 101% | 102% | 87.6% | 109% | 96.6 | 101% | 94.5% | 78.6 | 103% | 95% | 94.5% | 99.1% | 105% | 99.5% | 
CNC(=O)c1cc(Oc2ccc(CC(=O)Nc3cc(C(C)(C)C)cn3C)cc2)ccn1 | 53.1% | 65.2% | 116% | 48.9% | 67% | 81.6% | 86.9 | 72.4% | 48.9% | 63.9 | 66.2% | 105% | 50.1% | 54.3% | 103% | 86.3% | 
COC(=O)C1(C)CCC[C@]2(C)[C@H]3C[C@H]4C(C(C)C)=C[C@]3(CC[C@@H]12)[C@H]1[C@@H]4[C@@H](OCC#CCN2CCOCC2)CC[C@@H]1OCC#CCN1CCOCC1 (some centres not stated) | 67.7% | 83.2% | 106% | 64.7% | 70.6% | 86.3% | 86.6 | 74.9% | 64.5% | 97.7 | 92.5% | 94.7% | 77.3% |  | 97.4% | 93.2% | 
COC(=O)/C(CCC=C(C)C)=C1\[C@@H](OC(C)=O)C[C@@]2(C)[C@H]1C[C@@H](O)[C@H]1[C@@]3(C)CC[C@H](NCc4ccccc4)[C@@H](C)[C@@H]3CC[C@@]12C | 16.9% | 76.1% | 88.7% | 61.2% | 70.3% | 69.6% | 67.3 | 64.6% | 62.3% | 76.2 | 75.7% | 63.5% | 49.5% |  | 72.8% |  | 
Cc1ccccc1CNC(=O)C1CN(c2ccc(Cl)cc2)N(c2ccc(Cl)cc2)C1=O (configuration not stated) | 65% | 87.9% | 91.8% | 84.1% | 89.7% | 81.1% | 85.5 | 84.3% | 71.6% | 90.6 | 35.9% | 81.9% | 74.1% | 83.8% | 100% | 87.2% | 
C=C1C(=O)O[C@H]2[C@H]1CC/C(COC(=O)/C=C\C(=O)O)=C\CC[C@@]1(C)O[C@@H]21 | 114% | 101% | 93.8% | 113% | 107% | 113% | 103 | 101% | 100% | 103 | 107% | 105% | 94.3% | 109% | 104% | 106% | 
O=C(/C=C/c1ccc(F)cc1)c1ccc(Nc2nc(NCCO)nc(Nc3ccc(Cl)cc3)n2)cc1 | 1.78% (active) | 78.4% | 96.8% | 78.6% | 96.4% | 77% | 86.8 | 87.2% | 41.5% | 72 | 74.5% | 46.3% | 4.3% (active) | 8.67% (active) | 29.9% | 25.5% | 
O=C(/C=C/c1ccc(Cl)cc1)c1ccc(Nc2nc(NCCO)nc(Nc3ccc(Cl)cc3)n2)cc1 | -3.49% (active) | 70.8% | 94.3% | 52.8% | 80.1% | 63.2% | 77.2 | 84.6% | 36.1% | 68 | 62.2% | 62.6% | -31.3% (active) | -78.9% (active) | 20.2% | 18.7% | 
Cc1cccc2c(=O)c3c(sc12)c(NCCN)nc1ccccc13 | -37.9% (active) | -25% (active) | -46.9% (active) | -24.4% (active) | -70.1% (active) | -89.6% (active) | 37.1 | -45.5% (active) | -50.2% (active) | 72.1 | -93.9% (active) | -77.6% (active) | -82.1% (active) | -93.9% (active) | -77.8% (active) | -90.5% (active) | 
COc1cc(C=C2C(=O)N(C)C(=O)N(C)C2=O)cc(CN2CCCCC2)c1O | 104% | 105% | 96.9% | 103% | 104% | 105% | 96 | 105% | 90.2% | 101 | 103% | 104% | 92.5% |  | 103% | 103% | 
Cc1cccc2c(=O)c3c(sc12)c(NCCCNCCO)nc1ccccc13 | -26.5% (active) | 45.4% | 74.4% | 54.3% | 15.1% | 64.5% | 45.4 | 60.5% | 62.7% | 73 | 29.5% | -51.6% (active) | -61% (active) |  | 12.7% | 33.6% | 
COc1cc(C2CC(c3ccc(Nc4nc(NCCO)nc(N5CCOCC5)n4)cc3)=NN2c2cc(Cl)cc(Cl)c2)cc(OC)c1OC (configuration not stated) | 33.4% | 48.8% | 74.4% | 57.2% | 55% | 56.9% | 22.6 | 48.8% | 41.4% | 75.3 | 49.6% | 81.6% | 15.3% | 33.1% | 63.4% | 37.6% | 
CNCCNc1nc2ccccc2c2c(=O)c3cccc(C)c3sc12 | -30.5% (active) | 37.4% | 55.3% | 29.4% | 18.1% | 47.7% | 61.6 |  | 49.3% | 76.4 | 6.07% (active) | -62.4% (active) | -66.1% (active) | -91.4% (active) | -43.2% (active) | -29.9% (active) | 
CCOC(=O)c1c(Cl)c2c(n1Cc1ccccc1)-c1oncc1CCC2 | 50.6% | 84.3% | 95.3% |  | 75.1% | 39.5% | 69.7 | 43.5% | 80.7% | 87.6 | -12.9% (active) | 39.5% | 37.5% | 50.3% | 61.8% | 53.1% | 95.2
C[n+]1c2ccccc2nc2ccc(NCCO)cc21 | 66.8% | 82.1% | 102% |  | 63.9% | 79.2% | 82.7 | 86.4% | 91.9% | 105 | 98.4% | 96.6% | 84.8% | 94.2% | 116% | 92% | 112
CCOC(=O)c1ccc2[nH]c(-c3ccccc3)cc(=O)c2c1 | 88.2% | 97.6% | 101% |  | 92.5% | 106% | 104 | 102% | 105% | 103 | 107% | 103% | 99.8% | 99.4% | 112% | 105% | 112
c1ccc(-c2ccc(-c3nc4ccccc4[nH]3)cc2)cc1 | 51.2% | 89.4% | 106% |  | 75.1% | 86.2% | 94.5 | 86.7% | 86.6% | 94.2 | 82.4% | 101% | 76.3% | 74.1% | 88.3% | 84.6% | 89.3
COc1cccc(-c2nn(C)c3sc(C(=O)NCCN4CCN(c5ccccc5F)CC4)cc23)c1 | -18.3% (active) | 88% | 88.4% |  | 65.2% | 64.9% | 63 | 84.9% | 57.4% | 90.8 | -55.7% (active) | 74.6% | 15.1% | 33.5% | -41.1% (active) | 54.2% | 88.7
